# Experimental data published in PubChem BioAssay.
# Calls of active or inactive are those of the source.
# Tests used:
# [1] = compound effects on lung adenocarcinoma cell viability – A549, calcein-AM fluorescence, 48 h, basal, profiling panel (AID 1162); details: higher = more signal; further: test concentration not given here
# [2] = compound effects on differentiated 3T3-L1 adipocyte viability – cell-based, 3T3-L1 adipocytes, calcein-AM fluorescence, 48 h, basal, profiling panel (AID 1163); details: 3T3-L1 adipocytes viability, higher = more signal; further: test concentration not given here
# [3] = compound effects on hepatocellular carcinoma cell viability – HepG2, calcein-AM fluorescence, 48 h, basal, profiling panel (AID 1164); details: higher = more signal; further: test concentration not given here
# [4] = compound effects on multiple myeloma cell viability – MM1S, calcein-AM fluorescence, 48 h, basal, profiling panel (AID 1165); details: higher = more signal;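 further: viability of MM1S multiple myeloma cells under basal unstimulated conditions; test concentration not given here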
# [5] = calcein-AM signal in unstimulated myeloma cells – cell-based, calcein-AM fluorescence, 48 h, PK04 Diversity Set, profiling panel (AID 1166); details: RPMI8226 myeloma viability, higher = more signal;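 further: cells grown under basal conditions without added stimulus; test concentration not given here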
# [6] = JC-1 mitochondrial signal, unstimulated HepG2 cells – cell-based, JC-1 fluorescence, 24 h, 100 nL compound, profiling panel (AID 1167); details: HepG2 mitochondrial potential, higher = more signal; further: test concentration not given here
# [7] = JC-1 mitochondrial signal, unstimulated adipocytes – cell-based, JC-1 fluorescence, 3T3-L1 adipocytes, 24 h, 100 nL compound, profiling panel (AID 1168); details: JC-1 mitochondrial fluorescence, higher = more signal, called active from +8 up or from −8 down; further: test concentration not given here
# [8] = JC-1 mitochondrial signal, unstimulated myeloma cells – cell-based, JC-1 fluorescence, RPMI8226, 24 h, 100 nL compound, profiling panel (AID 1169); details: JC-1 mitochondrial potential fluorescence, higher = more signal; further: test concentration not given here
# [9] = JC-1 mitochondrial signal, unstimulated MM1S myeloma – cell-based, JC-1 fluorescence, 24 h, 100 nL compound, profiling panel (AID 1170); details: MM1S mitochondrial potential, higher = more signal; further: test concentration not given here
# [10] = resazurin metabolic signal in A549 cells – cell-based, resazurin fluorescence, 24 h, PK04 Diversity Set, profiling panel (AID 1171); details: A549 viability, higher = more signal, called active from +8 up or from −8 down; further: test concentration not given here
# [11] = resazurin metabolic signal in HepG2 cells – cell-based, resazurin fluorescence, 24 h, PK04 Diversity Set, profiling panel (AID 1172); details: HepG2 viability, higher = more signal; further: test concentration not given here
# [12] = budding yeast growth changes without added modifier – OD600, strain BY4716, 24 h, basal condition, primary screen (AID 1173); details: S. cerevisiae BY4716 growth, OD600, 24 h; higher = more signal, called active from +8 up or from −8 down
# [13] = viability profiling in MM1S myeloma cells – cell-based, resazurin fluorescence, basal, 24 h, PK04 Diversity Set, profiling panel (AID 1174); details: higher = more signal, called active from +8 up or from −8 down; further: test concentration not given here
# [14] = target: Dihydroorotate dehydrogenase (quinone), mitochondrial (Plasmodium falciparum (isolate 3D7)) (UniProt Q08210); experiment: inhibition of P. falciparum DHODH – biochemical, C-terminal His tag, absorbance 600 nm, primary screen (AID 1175); details: PfDHODH enzyme, DCIP absorbance 600 nm; higher = more signal, called active from +8 up or from −8 down;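 further: recombinant parasite enzyme with a five histidine tag at its C terminus; test concentration not given here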
# Dihydroorotate dehydrogenase (quinone), mitochondrial (Plasmodium falciparum (isolate 3D7)), sequence (Q08210 whole entry, looked up): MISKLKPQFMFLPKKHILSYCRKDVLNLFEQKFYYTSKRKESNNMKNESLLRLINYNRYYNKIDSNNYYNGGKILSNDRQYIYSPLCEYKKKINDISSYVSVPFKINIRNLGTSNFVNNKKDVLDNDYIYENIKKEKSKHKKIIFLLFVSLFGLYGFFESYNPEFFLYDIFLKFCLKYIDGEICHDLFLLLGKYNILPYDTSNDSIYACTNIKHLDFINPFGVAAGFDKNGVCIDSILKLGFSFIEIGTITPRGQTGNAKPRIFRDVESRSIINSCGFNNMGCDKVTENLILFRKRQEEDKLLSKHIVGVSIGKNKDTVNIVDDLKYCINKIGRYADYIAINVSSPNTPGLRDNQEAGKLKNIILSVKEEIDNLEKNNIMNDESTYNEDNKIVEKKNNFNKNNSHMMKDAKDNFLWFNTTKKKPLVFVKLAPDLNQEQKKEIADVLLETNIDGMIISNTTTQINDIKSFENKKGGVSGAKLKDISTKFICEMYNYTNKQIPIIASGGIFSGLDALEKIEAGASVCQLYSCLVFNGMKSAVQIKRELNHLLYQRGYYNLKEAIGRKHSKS
# [15] = growth modulation of vineyard yeast isolate – strain RM11-1a, OD600, basal, 24 h, primary screen (AID 1177);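 further: cultures grown under basal conditions with no added stressor; test concentration not given here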; details: S. cerevisiae RM11-1a growth, OD600, 24 h; higher = more signal, called active from +8 up or from −8 down
# [16] = growth of efflux-deficient E. coli DRC39 – strain DRC39, OD650, 24 h, E. coli filamentation inducers, primary screen (AID 1178);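 further: growth measured as culture turbidity by optical density at 650 nm; test concentration not given here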; details: E. coli DRC39 acrAB, higher = more signal, called active from +8 up or from −8 down
# [17] = growth of efflux-deficient E. coli DRC39 – strain DRC39, OD650, 48 h, E. coli filamentation inducers, primary screen (AID 1179);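 further: screen aims at cell division blockers that make cells filament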; details: E. coli DRC39 delta-acrAB growth, higher = more signal, called active from +8 up or from −8 down
# [18] = viability profiling in RPMI8226 myeloma cells – cell-based, resazurin fluorescence, basal, 24 h, PK04 Diversity Set, profiling panel (AID 1180); details: higher = more signal;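 further: RPMI8826 multiple myeloma cell line at 5000 cells per well; test concentration not given here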
# [19] = target: E3 ubiquitin-protein ligase XIAP (Homo sapiens) (UniProt P98170); experiment: small molecules binding XIAP protein – biophysical, small-molecule microarray, fluorescence 635 nm, primary screen (AID 1181); details: higher = more signal;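 further: score merges 667 nm emission and signal to noise over triplicate slides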
# E3 ubiquitin-protein ligase XIAP (Homo sapiens), sequence (P98170 whole entry, looked up): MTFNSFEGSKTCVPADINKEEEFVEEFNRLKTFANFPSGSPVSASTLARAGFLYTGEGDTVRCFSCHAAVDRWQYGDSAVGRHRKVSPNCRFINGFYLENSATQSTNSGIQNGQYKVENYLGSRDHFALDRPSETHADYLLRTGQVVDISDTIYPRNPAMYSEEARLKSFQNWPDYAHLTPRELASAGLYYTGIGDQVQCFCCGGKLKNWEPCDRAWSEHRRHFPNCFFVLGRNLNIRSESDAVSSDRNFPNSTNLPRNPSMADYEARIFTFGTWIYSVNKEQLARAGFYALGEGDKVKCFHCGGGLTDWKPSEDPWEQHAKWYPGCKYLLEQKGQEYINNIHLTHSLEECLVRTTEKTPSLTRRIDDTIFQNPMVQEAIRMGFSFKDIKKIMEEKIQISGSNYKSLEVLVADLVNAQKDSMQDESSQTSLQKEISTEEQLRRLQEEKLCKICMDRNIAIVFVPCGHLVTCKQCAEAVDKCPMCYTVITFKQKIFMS
Compound,z-score [1],z-score [2],z-score [3],z-score [4],z-score [5],z-score [6],z-score [7],z-score [8],z-score [9],z-score [10],z-score [11],z-score [12],z-score [13],composite z-score [14],z-score [15],z-score [16],z-score [17],z-score [18],composite z-score [19]
Cc1ccc(S(=O)(=O)N[C@H]2COC(=O)CC=C[C@H](C)COC(=O)N[C@@H](C)C(=O)CC=C[C@@H]2C)cc1,-0.235,0.538,0.984,0.399,-0.558,1.27,0.946 (inactive),-0.614,0.809,0.333 (inactive),0.115,-0.949 (inactive),1.71 (inactive),0.32 (inactive),-0.698 (inactive),0.583 (inactive),0.286 (inactive),1.06,-0.0282
CO[C@H]1COC(=O)[C@H](Cc2ccccc2)NC(=O)CC=C[C@@H](C)[C@H](OC)COC(=O)CC=C[C@@H]1C,-0.0862,-0.557,0.5,0.214,1.71,0.00562,0.954 (inactive),-0.791,0.411,0.174 (inactive),0.471,-1.43 (inactive),0.0446 (inactive),0.0048 (inactive),-1.06 (inactive),0.373 (inactive),0.53 (inactive),0.562,0.0525
C[C@H]1COC(=O)[C@@H]2CCCN2C(=O)[C@@H](C)COC(=O)[C@@H]2CCCN2C1=O,0.507,0.442,-0.178,0.323,-0.0243,0.799,0.085 (inactive),-0.108,0.0551,1.5 (inactive),0.678,-0.978 (inactive),0.93 (inactive),-0.0223 (inactive),-0.691 (inactive),0.825 (inactive),-0.0322 (inactive),0.73,-0.294
C=CCC(OC(C)=O)[C@@H]1[C@@H](N(Cc2ccc(-c3ccccc3)cc2)C(=O)c2ccc(C)cc2)c2cc(OCCCO)ccc2N1C(=O)c1ccc(-c2ccccc2)cc1 (stereo partly specified),3.37,0.626,1.87,-0.732,0.887,4.05,1 (inactive),-0.454,1.22,2.47 (inactive),2.15,-1.71 (inactive),1.55 (inactive),-1.08 (inactive),-3.45 (inactive),2.05 (inactive),1.27 (inactive),1.51,-0.467
Cc1ccc(S[C@]2(C(=O)O)CC(=O)N(Cc3ccccc3)[C@@H]2c2ccc(CO)cc2)cc1,0.633,-0.671,-0.18,-0.476,0.607,0.536,0.923 (inactive),0.118,-0.418,0.477 (inactive),1.06,-3.67 (inactive),1.6 (inactive),-0.891 (inactive),-1.14 (inactive),0.537 (inactive),0.612 (inactive),0.512,0.123
COc1cccc([C@@H]2[C@@H](C)CC[C@H]3C(=O)N(C)[C@@H](C(C)C)C(=O)N23)c1,0.908,0.323,0.445,0.344,1.44,0.0824,0.517 (inactive),-0.338,0.64,0.65 (inactive),0.989,-1.32 (inactive),0.708 (inactive),0.295 (inactive),0.192 (inactive),0.847 (inactive),0.836 (inactive),1.67,0.258
COc1cccc([C@H]2N[C@H](C(=O)O)CC[C@@H]2C)c1,0.0912,2.03,-0.175,0.543,-1.36,1.16,0.75 (inactive),-0.358,0.632,-0.336 (inactive),-0.104,-1.03 (inactive),0.975 (inactive),-2.33 (inactive),-0.393 (inactive),-0.914 (inactive),-0.83 (inactive),0.761,0.169
Cc1ccc(S(=O)(=O)c2cc3oc2CC[C@@H](CO)NC(=O)N(C)Cc2cn(nn2)C[C@H](Cc2ccccc2)NC3=O)cc1,1.66,-0.129,0.372,-0.971,1.28,1.35,0.856 (inactive),0.501,0.536,1.39 (inactive),1.02,-2.64 (inactive),1.42 (inactive),0.164 (inactive),0.288 (inactive),1.74 (inactive),1.3 (inactive),1.03,0.0975
C[C@@H]1C=CCC(=O)OC[C@H]2O[C@@H](C=C[C@@H]2O)[C@H](C)C=CCC(=O)OC[C@H]2O[C@H]1C=C[C@@H]2O,-0.883,1.15,0.158,0.631,-1.99,0.885,0.902 (inactive),-0.744,0.92,-0.573 (inactive),-0.269,-2.13 (inactive),0.689 (inactive),-3.68 (inactive),-2.89 (inactive),0.552 (inactive),-1.41 (inactive),0.807,-0.039
